Screening data deposited in PubChem BioAssay by The Scripps Research Institute Molecular Screening Center.
TEAD-YAP inh: TEAD-YAP interaction inhibition; HEK-TIYL cells, TEAD-Gal4/YAP UAS-luciferase luminescence; inhibition, % at 9.12 µM; 640,000 tested, 1.4% active; AID 1259422; in the data active = inhibition above about 32%
FBW7 act: human FBW7 E3 ligase activation, primary screen. AlphaScreen FBW7–phospho-cyclin E peptide binding, activator screen. normalized activity (activation), % at 26.1 µM. 650,000 tested, 0.13% active; in the data active = normalized activity above about 1.9%;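 also: purified mutant Fbw7 with reduced substrate affinity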
MITF inh: blocks human microphthalmia-associated transcription factor. O75030. inhibition, % at 2.6 µM. AlphaScreen MITF homodimerization, bead proximity signal. 650,000 tested, 0.91% active; in the data active = inhibition above about 50%
GPR151 activ: human GPR151 activation; Q8TDV0; PathHunter beta-arrestin GPR151 cells, luminescence; activation, % at 11.2 µM; 650,000 tested, 1% active; AID 1508602; in the data active = activation above about 4.9%
GPR151 conf act: confirmation of human GPR151 activators; shares compounds with GPR151 activ; GPR151 PathHunter beta-arrestin cells, luminescence, 90 min; % of EA-reagent control over plate median; activation, % at 11.2 µM; 6,700 tested, under 10 active;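 active = mean percent activation across replicates above the confirmation screen cutoff of 4.91%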
GPR119 ag: activates human GPR119 in a GPR151 counter-screen. activation, % at 11.2 µM. 6,700 tested, 0.3% active. shares compounds with GPR151 activ. GPR119 PathHunter beta-arrestin cells, luminescence, 90 min; 0 = compound-well median, 100 = enzyme-acceptor control;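 active = mean percent activation in the counterscreen above 29.09%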;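 also: counterscreen on off-target GPR119 to flag nonselective hits from the GPR151 activator screen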
A number is an active result; – = inactive; · = no result given; ! = a repeat was not active. Hits are enriched below; roughly 3.5% of the tested compounds scored in any of these assays.

SMILES	TEAD-YAP inh	FBW7 act	MITF inh	GPR151 activ	GPR151 conf act	GPR119 ag
COc1ccccc1Oc1ccc(N2C(=O)c3cccc([N+](=O)[O-])c3C2=O)cc1	–	–	–	8.4	–	–
O=S(=O)(Nc1cccc(Cl)c1Cl)c1cccc2cccnc12	–	–	–	–	·	·
Cc1ccc(S(=O)(=O)N(CC(=O)N2CCOCC2)CC(=O)N2CCOCC2)cc1	–	–	–	6.6	–	–
CC(C)NCCOc1ccc(Cl)cc1Br	–	–	–	–	·	·
CCNC(=O)C(=O)NCc1cccs1	–	–	–	4.9	–	–
CC1=C(C(=O)Nc2ccccc2)C(c2ccco2)C(C#N)=C(SCC(=O)Nc2ccc(F)cc2)N1 (stereo not drawn)	–	–	–	5.9	–	–
CCCCOC(=O)c1cccc(NC(=O)C(C)C)c1	–	–	–	–	·	·
CCCC(=O)Oc1coc(CSc2nnc(NC(=O)C3CC3)s2)cc1=O	–	–	–	5.4	–	–
O=C(c1cccc(S(=O)(=O)N2CCCC2)c1)c1nnc(-c2ccncc2)o1	–	–	–	8.2	–	–
CCCCOc1cccc(NC(=O)CSc2nc(C(F)(F)F)cc(C)c2C#N)c1	–	–	–	–	·	·
CS(=O)(=O)Oc1ccc(Cl)cc1/C=C1/N=C(c2cccs2)OC1=O	–	–	–	5.3	–	–
COc1cccc(CN2CCc3nnc(C(C)NC(=O)C(C)C)n3CC2)c1OC (stereo not drawn)	–	–	–	–	·	·
CCCn1c(C)cc(C(=O)COC(=O)c2ccc(Cl)c(N)c2)c1C	–	–	–	–	·	·
CN1CCC(N(C)Cc2cc([N+](=O)[O-])ccc2O)CC1	–	–	–	6.0	–	–
O=C(Nc1ccc(O)c(C(=O)O)c1)c1ccc(Br)cc1	–	–	–	–	·	·
CCC(=O)N1c2ccc(S(=O)(=O)N3CCN(c4ccccc4)CC3)cc2CC1C (stereo not drawn)	–	–	–	–	·	·
COc1ccc(C(=O)Nn2c(C3CC3)nc3cc(OC)c(OC)cc3c2=O)c(OC)c1	–	–	–	5.9	–	–
COc1ccc(C(=O)NCCS(=O)(=O)NCCCOC(C)C)cc1	–	–	–	5.2	–	–
CC(C)[C@@H](OCc1ccccc1)[C@H](C)/C=N/O[C@H](C)c1cn([C@H](CO)Cc2ccccc2)nn1	·	–	–	6.1	–	–
COc1ccccc1C(=O)N/N=C/c1cc(Br)cc(OC)c1O	–	–	–	–	·	·
CCOC(=O)c1cccc(NC(=O)n2ncc3cc(Cl)ccc32)c1	85	–	–	5.6	–	–
O=C(Nc1ccc(N2CCOCC2)cc1)C1CC(=O)N(Cc2ccccc2)C1 (stereo not drawn)	–	–	–	7.6	–	–
COc1ccccc1N(CC(=O)Nc1cccc(Br)c1)S(=O)(=O)c1ccc(C)cc1	–	–	–	–	·	·
CCOc1cc(C(=O)Nc2ccccc2N2CCOCC2)cc(OCC)c1OCC	–	–	–	5.8	–	–
O=S(=O)(C[n+]1sc(Nc2ccc(Cl)cc2Cl)nc1-c1ccccc1)c1ccccc1	–	–	–	–	·	·
SMILES	TEAD-YAP inh	FBW7 act	MITF inh	GPR151 activ	GPR151 conf act	GPR119 ag
CC(=O)Nc1cc(-c2ccnc(N)n2)ccc1NC(=O)COc1cccc(C)c1	–	–	–	–	·	·
COc1ccc(CSc2nnc(-c3cccc(Br)c3)n2-c2ccccc2)cc1[N+](=O)[O-]	–	–	–	–	·	·
CS(=O)(=O)c1ccc2nc(NC(=O)/C=C/c3ccccc3Cl)sc2c1	–	–	–	–	·	·
N#Cc1ccccc1C(Br)C(Br)C(=O)O (stereo not drawn)	–	–	–	6.0	–	–
COc1ccccc1-n1c(O)c(C=Nc2cccc(C)c2)c(=O)[nH]c1=S	–	–	–	5.1	–	–
CCCN1C(=O)C(O)(CC(=O)c2ccccc2O)c2ccccc21 (stereo not drawn)	–	–	–	10.8	–	–
Cc1cc(C)c2sc(NC(=O)CCC3CCCC3)nc2n1	–	–	–	5.3	–	–
CN(C)CC#CCOC(c1ccccc1)c1ccccc1	–	–	–	–	·	·
COc1c(OC(C)=O)ccc(/C=N\NC(=O)COc2ccccc2)c1[N+](=O)[O-]	–	–	–	–	·	·
c1ccc(-n2cnc3c(NCc4nc5ccccc5[nH]4)nc(N4CCc5ccccc5C4)nc32)cc1	–	–	–	–	·	·
c1nc(NC2CC2)c2[nH]c(N3CCOCC3)nc2n1	–	–	–	5.0	–	–
O=C(Nn1c(C2CCCCC2)nc2ccccc2c1=O)c1ccc(Cl)cc1	–	–	–	–	·	·
COc1ccc(NC(=O)Cc2ccccc2[N+](=O)[O-])cc1Cl	–	–	–	–	·	·
COc1cc(N2CCN(C(=O)c3c(F)cccc3Cl)CC2)nc(C)n1	–	–	–	–	·	·
